SARS PLpro yeast-1: blocks SARS-CoV papain-like protease in a yeast assay; S. cerevisiae expressing SARS-CoV PLpro, growth rescue; hit rate 0.19% among 330,000; AID 485353; Potency, µM (doses to about 32.9 µM), inactives show at the highest dose activity, positive = growth rescue, hits mostly activators; calls by dose curve; also: potency is read from the fitted curve at half-maximal effect; 0% is about no effect; nearly all actives have a fitted effect of over 55% in size
RE007 growth inh: less growth of the S. pombe RE007 Vpr strain; S. pombe RE007 Vpr strain, BacTiter-Glo ATP luminescence, 24 h; Potency, µM (top dose mostly 92.2 µM), for the others: at the top dose activity change, negative = less growth, actives largely listed as inhibitors; hit rate 0.21% among 360,000; active = well fitted falling curve with a large enough effect; inconclusive = small, poorly fitted or top-dose-only effect; inactive = no such curve, though single readings can be large or run the other way; also: potency is read from the fitted curve at half-maximal effect; % is scaled to controls: 0 for no effect and ±100 for the full control effect; nearly all actives have a fitted effect of over 50% in size
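Fission yeast strain RE007, carrying one chromosomally integrated HIV-1 vpr copy, was seeded at OD 0.01 in PMG+AL medium with 23 nL pinned compound. After 24 h at 30 °C and 99% humidity, viability was read by BacTiter-Glo luminescence.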
NS1 inh: influenza NS1 inhibition; hit rate 0.4% among 270,000; Potency, µM (top dose mostly 46.1 µM), without a hit: top-dose activity, positive = more growth; AID 2326; calls by dose curve; also: potency is read from the fitted curve at half-maximal effect; actives are rising curves; nearly all actives have a fitted effect of over 50% in size
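Recovery from NS1-induced slow growth read by OD600 in budding yeast switched to galactose assay medium (pH 6.0, -URA) at 1:100 dilution. Compound 23 nl per well; the matching strain lacking NS1 serves as control.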
Pf growth 48h: inhibits P. falciparum growth in the first generation, 48 h. hit rate 5.9% among 310,000. Potency, µM (series often up to 28.7 µM), for the others: top-dose activity change, negative = inhibition, most hits filed as inhibitors. P. falciparum luciferase growth in erythrocytes, 48 h. AID 504832; also: potency is read from the fitted curve at half-maximal effect; % is scaled to controls: 0 for no effect and ±100 for the full control effect
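Read-out is firefly luciferase luminescence from an integrated reporter in P. falciparum, so falling signal marks reduced parasite growth. Infected erythrocytes were at 2% hematocrit and 0.1% parasitemia (final) in Albumax-supplemented RPMI 1640.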
Pf growth 96h: P. falciparum growth inhibition at 96 hours. hit rate 6.9% among 320,000. AID 504834. Potency, µM (top dose mostly 28.7 µM), for the others: at the highest dose activity change, negative = inhibition, usual class: inhibitors. P. falciparum luciferase reporter growth, 96 h; also: potency is read from the fitted curve at half-maximal effect; % is scaled to controls: 0 for no effect and ±100 for the full control effect
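Delayed-death screen, second-generation endpoint: infected erythrocytes, 2% hematocrit, 0.05% parasitemia final; 96 hours at 37 C, 5% CO2; luciferase detection reagent; luminescence decrease equals reduced growth.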
SARS PLpro yeast-2: Rescues yeast growth by inhibiting SARS-CoV PLpro; shares compounds with SARS PLpro yeast-1; yeast expressing SARS-CoV PLpro, growth phenotype rescue; calls only; hit rate 19% among 1,000; AID 652038; call rule not given here
* marks the source's active call; other numbers are inactive results; i = inactive; u = inconclusive; x = no result shown; + = active, no number; [ ] = another dose, or the depositor's remark. Hits are enriched below; roughly 9.5% of the tested compounds scored in any of these assays. Unless noted, calls follow the shape of the dose curve; as a rule, active = well fitted inhibition curve with a large enough effect; inconclusive = small, poorly fitted or top-dose-only effect, or another doubt; inactive = no such curve, though single readings can be large or run the other way.

SMILES | SARS PLpro yeast-1 | RE007 growth inh | NS1 inh | Pf growth 48h | Pf growth 96h | SARS PLpro yeast-2
N=C1Sc2ccccc2C2=NCCCN12 | x | x | -25.0% | x | x | x
CCOC(=O)C1=CN(Cc2ccco2)S(=O)(=O)N(C)C1c1ccc2ccccc2c1 (stereo not drawn) | -2.0% | 39.0% | x | x | x | x
O=C(Nc1nnc(SCc2ccc(Cl)cc2)s1)c1ccco1 | 1.9% | -28.4% | -19.2% | u | 213.3% | x
Cc1cccc(CC2SC(N)=NC2=O)c1 (stereo not drawn) | -3.0% | 0.0% | x | -18.1% | 0.2% | x
Cc1nc(-n2[nH]c3c(c2=O)CCCC3)[nH]c(=O)c1Cc1ccccc1 | 5.6% | 9.2% | -35.7% | u | u | x
CN(C(=O)c1cccc(NC(=O)Cc2ccc(NC(=O)C3CCCN(C(=O)CCc4ccccc4)C3)cc2)c1)C1CCC1 (stereo not drawn) | x | -1.3% | x | x | x | x
C=C(C)[C@@H]1CC=C(CN2CCC(CCOC)(C(=O)OCC)CC2)CC1 | 1.3% | -0.8% | 0.6% | -8.7% | u | x
Cc1c(Cl)cccc1NC(=S)NCc1cccs1 | 14.1µM* | -6.3% | -10.7% | u | -1.7% | +
Nc1nc(SCc2ccccc2Cl)nc2nc3c(cc12)CCCC3 | u | 4.3% | 4.0% | u | -17.4% | i
CCCCn1c(N)c(N(CC(C)C)C(=O)CSCc2cccc(C)c2)c(=O)[nH]c1=O | -2.2% | -7.1% | x | u | u | x
COc1ccc(CNC(=O)C[C@H]2C[C@H](C(=O)N(C(C)C)C(C)C)[C@@]3(C)c4[nH]c5cc(-c6ccco6)ccc5c4CCN3C2=O)cc1OC | -8.1% | -9.4% | x | x | x | x
Cc1ccc(C(=O)CNc2ccc(C)c(Cl)c2)cc1 | u | -12.6% | -26.1% | 29.3% | -3.2% | u
O=C(Nc1nc(-c2ccccc2)cs1)c1ccc2c(=O)n3c(nc2c1)CCCCC3 | u | -13.0% | u | 2.5% | u | i
c1ccc(Cc2nnc3n2CCCCC3)cc1 | -1.8% | -0.2% | 5.1% | -10.0% | -6.3% | x
O=C(COC(=O)c1ccc2ncsc2c1)Nc1ncc(Cl)cc1Cl | 22.4µM* | 1.6% | 22.4% | 106.7% | 177.3% | i
O=C(Nc1ccc(NC(=O)c2ccco2)cc1)c1ccc2c(c1)OCO2 | u | 3.3% | 0.7% | x | -15.6% | +
O=C(OCC(O)C(O)C(O)C(SCc1ccccc1)SCc1ccccc1)c1ccccc1 (stereo not drawn) | x | -4.6% | x | x | x | x
CCc1sc(N)nc1-c1ccccc1 | u | -8.6% | -12.3% | -1.2% | u | i
Nc1nonc1C(=Nc1ccccc1)NO | u | 2.3% | -3.2% | 11.6% | u | i
c1ccc2c(c1)CC1(CCCCC1)n1nnnc1-2 | 14.1µM* | 2.5% | -4.7% | -9.9% | -23.9% | i
CCn1cc(C(=O)NCCN(CC(C)C)CC(C)C)c(=O)c2cc(S(=O)(=O)N3CCOCC3)ccc21 | 0.8% | 3.7% | -21.8% | u | 0.3% | x
CCC(C)NC(=O)Cn1cnc2sc(C)c(S(=O)(=O)N3CCCCC3)c2c1=O (stereo not drawn) | -0.1% | -12.6% | 2.4% | 0.5% | 0.8% | x
CC(C)NC(=O)C1(C)CCCN1C(=O)c1cc(C#N)cs1 (stereo not drawn) | x | 3.7%[18.4 µM] | x | x | x | x
O=C1c2ccccc2NC(c2ccc(-c3cccc([N+](=O)[O-])c3)o2)N1O (stereo not drawn) | 10µM* | 13.7% | u | u | u | +
CC(C)(C)c1ccc(S(=O)(=O)N2CCN(C(=O)C3CCC3)CC2)cc1 | -1.3% | 8.0% | 1.0% | u | u | x
SMILES | SARS PLpro yeast-1 | RE007 growth inh | NS1 inh | Pf growth 48h | Pf growth 96h | SARS PLpro yeast-2
O=C(CSc1nc2nn(-c3ccccc3)c(=O)c-2c2n1CCCCC2)c1ccc(O)c(O)c1 | 7.08µM* | -2.4% | x | 9.28µM* | u | i
CCOC(=O)CC(NC(=O)c1ccco1)c1ccc(OC)cc1 (stereo not drawn) | u | 10.3% | -10.1% | -11.4% | 273.3% | i
CCN(C(=O)CSc1nnc(-c2ccccc2)o1)c1c(N)n(Cc2ccccc2)c(=O)[nH]c1=O | u | 13.6% | x | 24.6% | u | i
COc1ccc(SCCN2CC[C@@H](NC(=O)OCc3ccccc3)CCC2=O)cc1 | -6.0% | -18.9% | x | u | u | x
CCn1c(O)c(/C=N/NC(=O)c2ccncc2)c(=O)n(CC)c1=S | u | 8.7% | 14.6% | -4.6% | -6.3% | i
O=C(Nc1cc(Cl)cc(Cl)c1)C(NCCO)c1ccccc1 (stereo not drawn) | u | 6.8% | -3.3% | 31.2% | 66.5% | i

Screens: PubChem BioAssay, National Center for Advancing Translational Sciences (NCATS)
